Compound activity: PubChem, Paczesny and Yang Labs, IUPUI and University of Michigan
ST2 IL33 inh – blocks human ST2 binding to IL-33; 78,000 tested, 2.3% active; AID 1259354; AlphaLISA ST2-Fc/biotin-IL-33 interaction, 1 h; Q01638; inhibition, % for hits at 17 µM; in the data active = inhibition above about 30%
Of the large screens only hits and unclear results are named; the others gave an inactive call. Shown is part of a subset that was picked to be rich in hits.

CCNC(=O)NC[C@H]1C[C@@H]2CCN1C[C@@H]2c1cc(-c2cccs2)nn1C	none
CCCc1nc2ccccc2c(N)c1CC (tested in a mixture with another compound)	none
C[Se]C[C@H](N)C(=O)O	none
NC(Cc1cc(O)c(O)cc1O)C(=O)O (stereo not given)	ST2 IL33 inh 95.0%
c1cc2c(c(-c3cc(N4CCCC4)cnn3)c1)CCNC2	none
CC[C@H]1CN2CC[C@H]1C[C@@H]2COC(=O)Nc1ccc(Br)cc1	none
COc1ccc(N=Cc2cc3c(cc2O)OC(N)=C(C#N)C3c2ccco2)cc1 (stereo not given)	ST2 IL33 inh 30.0%
S=C(NCCN1CCOCC1)NC[C@H]1C[C@@H]2CCN1C[C@@H]2CN1CCC(Cc2ccccc2)CC1	none
Cc1cccc(N2CCN(Cc3ccc(N(C)C)cc3)CC2)c1C	ST2 IL33 inh 54%
CCN1CCN(Cc2cc(Br)cs2)CC1	none
Cc1cccc(N2CCN(Cc3ccc(F)cc3)CC2)c1C	none
COc1cc(CN2CCN(c3cccc(C)c3C)CC2)ccc1O	none
O=C(NC[C@H]1C[C@@H]2CCN1C[C@@H]2CN1CCCC1)c1ccccc1	none
CCOC(=O)Cc1csc(NC(=O)c2cccn(Cc3cccc(Cl)c3)c2=O)n1	none
Cc1ccnc(CC(C)N(C)CC(C)(C)CN2CCOCC2)c1 (stereo not given)	none
CC(=O)Nc1ccc(S(=O)(=O)NC[C@H]2C[C@@H]3CCN2C[C@@H]3c2cc(-c3ccc4ccccc4c3)nn2C)cc1	none
O=C1NCCN2CCN(C3CCSCC3)CC12 (stereo not given)	none
CN1CCN(Cc2ccc(F)cc2)CC1	none
Cc1cc(N2CCN(C)CC2)c2[nH]c3ccccc3c2c1	none
c1cnc2c(C3NCCc4[nH]cnc43)cnn2c1 (stereo not given)	none
Cn1nc(-c2ccco2)cc1[C@H]1CN2CC[C@H]1C[C@@H]2CNC(=O)c1cccs1	none
